A word on the AC50: it is the concentration at which the activity in the assay is half-maximal.

SMILES strings stand for the structures. Calls of active or inactive are those of the source. Rule for the calls: active = hit-call score of the fitted dose curve at least 0.9, where 1 is the maximum; inactive = score below 0.9.

Read-out in this experiment: ATP-citrate lyase (ACLY), ACLY (gene 47)
Nature of the experiment: LTEA_HepaRG_ACLY: Life Technologies and Expression Analysis (LTEA) Assay for ATP-citrate lyase (ACLY) using HepaRG (AID 2283466). The following applies: mRNA level, 48 h; actives raise or lower the signal. The procedure: LTEA_HepaRG is a cell based, multiplexed-readout assay that uses HepaRG, a human liver cell line, with measurements taken at 48 hours after chemical dosing on a 96-well plate.LTEA_HepaRG_ACLY is one of 102 assay component(s) measured in the LTEA HepaRG cell culture assay. It is a marker of Steatosis.Data from the assay component LTEA_HepaRG_ACLY was analyzed into 1 endpoint. This assay endpoint, LTEA_HepaRG_ACLY, was analyzed with bidirectional fitting relative to DMSO as the negative control and baseline of activity. Using a type of inducible reporter, measures of mRNA induction for gain or loss-of-signal activity can be used to understand regulation of transcription factor activity. To generalize the intended target to other relatable targets, this assay endpoint is annotated to the lyase intended target family, where the subfamily is steatosis.
A total of 1060 chemcials from the ToxCast library were tested in eight-point concentration-response experiments. Cell culture and cytotoxicity assays were conducted at Thermo Fisher Scientific's Custom Services facility (Madison, WI). A single lot of human HepaRG cells (Thermo Fisher Scientific, Frederick, MD) was used for the cell culture experiments. 96-well format collagen type I coated plates of human HepaRG cells were prepared using established methods. Briefly, cryopreserved HepaRG cells were thawed, plated at a density of approximately 100,000 cells/well in HepaRG Thaw, Plate, and General Purpose media (HPRG770, Thermo Fisher Scientific), and incubated for 48 hours. 0.5% DMSO was selected as vehicle control to balance the requisite need of DMSO in HepaRG cultures to maintain differentiation (for example, baseline metabolism, proportions of hepatocytes vs. cholangiocytes), while enabling further hepatic receptor pathway activation (for example, PXR and CAR) in response to chemical exposure. 48 hours after plating, the culture medium was replaced with HepaRG Serum-Free Incudtion Media. Cells were exposed to each test chemical in duplicate and maintained in CO2 incubators for another 48 hours. Chemical plates were thawed to room temperature and 200x concentrations of treatment groups were prepared. 8-point conentration-reponse curves were made with the highest exposure at 100 uM, followed by half-log dilutions, all in 0.5% DMSO. Each test plate contained variouse controls, induction positive controls (1mM phenobarbital), cytotoxicity positive controls ([…] aflatoxin B1), vehicle controls (0.5% DMSO), and total lysis controls (0.5% DMSO). Cell morphology images were taken using an Essen IncuCyte FLR automated microscope, with six 96-well plates imaged in about 24 minutes. Images were captured and exported and JPEG files. Spent culture media was transfered to black-well plates for the LDH assay, and remaining media was sorted at -80 C for later use. Cells were treated with RLT buffer and frozen until shipped for gene expression analysis. Total RNA was isolated from the cell suspension in 75 uL of Buffer RLT (Qiagen, Germantown, MD 20874) by Quintiles/Expression Analysis (Durham, NC) using a custom isolation procedure. Total RNA from each plate well was transferred to a preamplification plate. Fluidigm's 96.96 Dynamic ArrayTM (Fluidigm, Amsterdam, the Netherlands) technology was used for gene expression analyses by quantitative reverse transcription polymerase chain reaction (qRT-PCR, performed by Quintiles/Expression Analysis, Durham, NC)89. Standard TaqManTM Assays (Applied Biosystems/ThermoFisher Scientific, Foster City, CA) were used to assess the expression of 93 genes selected based on their selectivity and sensitivity to important hepatic receptors known to be modulated by environmental chemicals; importance in human hepatocyte functionality; and hepatotoxicity. […]
In the case of `CC(=O)N1CCN(c2ccc(OC[C@H]3CO[C@](Cn4ccnc4)(c4ccc(Cl)cc4Cl)O3)cc2)CC1`, the concentration at half-maximal activity (AC50) was 1.23 µM (active). As to `CC(O)CC(C)(C)O` (stereo not given), the result was inactive. For `c1ccc2n[nH]nc2c1`, the compound was called inactive. Still for that read-out and setting: next, `O=C(O)Cc1cc(I)c(Oc2ccc(O)c(I)c2)c(I)c1`: “inactive”; `CN(C[C@@H](CC[N+]12CCC(C3CCCCC3)(CC1)CC2)c1ccc(Cl)c(Cl)c1)C(=O)c1cc(C(F)(F)F)cc(C(F)(F)F)c1`: “inactive”; `Cc1ccc(C(C)C)cc1`: “inactive”.

As to `Cc1oc2c(NC(=O)c3c(Cl)cccc3Cl)cccc2c1C(C)(C)O`, the AC50 was 29.6 µM (active). In the case of `Cc1ncc(CO)c(CO)c1O`, the result was inactive. Turning to `CC1(C)NC(=O)N(c2ccc([N+](=O)[O-])c(C(F)(F)F)c2)C1=O`, the AC50 is 76.5 µM (active).

For `CCN(CC)C(=O)c1cc(S(=O)(=O)Cc2ccccc2)c(N2CCC(c3ccccc3)CC2)cc1N(CC)CCN(C)C`, the half-maximal activity concentration (AC50) is 4.57 µM (active). In the case of `CN(C)c1ccc(C(=C2C=CC(=[N+](C)C)C=C2)c2ccc(N(C)C)cc2)cc1`, the AC50 is 12.5 µM (active). `CCO[Si](CCCNC(N)=O)(OCC)OCC`: the compound was called inactive.

Take `CN1C(=O)N(c2ccccc2Br)Cc2cnc(Nc3ccc4c(c3)OCC(CO)O4)nc21` (stereo not given): the AC50 is 50 µM (active). As for `Cc1cc2c(cc1C(F)(F)F)N(C(=O)Nc1ccc(Oc3cccnc3C)nc1)CC2`, the compound was called inactive. For `CCCC(=O)OCCC(C)C`, the result was inactive. On the same count and under the same terms, the value for `CC[C@H](NC(=O)c1cc(F)ccc1NS(=O)(=O)c1cccc2cccnc12)c1ccccc1` was “inactive”; that for `CCCCCc1ccc(N)cc1` was “inactive”. Same read-out and setting: the value for `CC(C)(c1cc(Br)c(O)c(Br)c1)c1cc(Br)c(O)c(Br)c1` was “inactive”. On to `OC12N=C(c3ccccc3)SC1Cc1cc(Cl)ccc12` (stereo not given), for which the half-maximal activity concentration (AC50) is 0.377 µM (active). For the compound `CC(C)(C)c1csc(-c2cc3cc(OCc4ccccc4CC(=O)O)ccc3o2)n1`, the AC50 was 87.4 µM (active). Turning to `COc1cc(C(=O)NC2CCN(C)CC2)ccc1Nc1ncc2c(n1)N(C1CCCC1)CC(F)(F)C(=O)N2C`, the half-maximal activity concentration (AC50) was 32.4 µM (active). On to `c1ccc2ccccc2c1`, for which the outcome was inactive. With `CCCCCCCC[Si](OCC)(OCC)OCC`, the outcome was inactive. On to `Oc1ccccc1`, for which the result was inactive. Take `O=C1c2ccccc2C(=O)N1CCc1noc(-c2ccc(CN3CCCCCC3)s2)n1`: the compound was called inactive. As for `CCCCCCCCCC(=O)O`, the outcome was inactive.

As for `CCN(Cc1cccnc1)C(=O)c1cccc(Cl)c1[C@]1(C)C(=O)N(Cc2ccc(OC)cc2OC)c2ccc(Cl)cc21`, the AC50 was 16.9 µM (active). As for `Clc1ccccc1C(c1ccccc1)(c1ccccc1)n1ccnc1`, the AC50 was 8.91 µM (active).

For `Cc1cccc2ccccc12`, the call was inactive. Take `c1ccc(C[n+]2cccc3ccccc32)cc1`: the call was inactive.

As for `NC(=O)c1nc(-c2cccc(-c3cc(F)ccc3OCC(F)(F)C(F)(F)F)c2)n[nH]1`, the outcome was inactive. Take `O=CCCCC=O`: the result was inactive.

On to `C[C@]12CC[C@@H]3c4ccc(O)cc4CC[C@H]3[C@@H]1CCC2=O`, for which the call was inactive. `CC(C)(C)c1cc(/C=C2\SC(N)=NC2=O)cc(C(C)(C)C)c1O`: the AC50 is 82 µM (active).

As to `CC/C(=C(/CC)c1ccc(O)cc1)c1ccc(O)cc1`, the AC50 is 50 µM (active). As for `CCCCCCCCCCCC[N+](C)(C)C`, the half-maximal activity concentration (AC50) is 83.3 µM (active). With `Cc1ccc2oc(CN(Cc3ccccc3)C(=O)Nc3c(F)cc(F)cc3F)c(-c3ccc(Cl)cc3)c2c1`, the result was inactive. `CCOC(=O)O[C@H](C)OC(=O)c1ccc2c(c1)cc(C(=O)NC1CCN(C(C)C)CC1)n2Cc1cc(-c2ccc(Cl)s2)on1`: the result was inactive. Consider `CN1C(=O)CC[C@H]1c1cccnc1`, for which the compound was classed as inactive. Turning to `Cc1occc1C(=O)Nc1ccc(C(=O)N2CCC(F)(F)/C(=C\C(=O)N3CCC(N4CCCCC4)CC3)c3ccccc32)cc1`, the AC50 is 53.2 µM (active).

The record behind these values is PubChem BioAssay (EPA / NIEHS).
